The structures appear in SMILES notation. Values joined by “and” are separate entries in the source; they are usually repeats but may differ in a detail not shown here. Equal values may be shown once. Records with an inconclusive call do not appear. A call without a number means that no potency is given here. More than one record can exist for a structure, and the calls need not agree. Active and inactive are the calls of the source. Unless noted, calls follow the shape of the full dose curve.
Potency is read from the fitted curve at half-maximal effect.

Sequence of Thyrotropin receptor (Homo sapiens) (P16473 whole entry, looked up): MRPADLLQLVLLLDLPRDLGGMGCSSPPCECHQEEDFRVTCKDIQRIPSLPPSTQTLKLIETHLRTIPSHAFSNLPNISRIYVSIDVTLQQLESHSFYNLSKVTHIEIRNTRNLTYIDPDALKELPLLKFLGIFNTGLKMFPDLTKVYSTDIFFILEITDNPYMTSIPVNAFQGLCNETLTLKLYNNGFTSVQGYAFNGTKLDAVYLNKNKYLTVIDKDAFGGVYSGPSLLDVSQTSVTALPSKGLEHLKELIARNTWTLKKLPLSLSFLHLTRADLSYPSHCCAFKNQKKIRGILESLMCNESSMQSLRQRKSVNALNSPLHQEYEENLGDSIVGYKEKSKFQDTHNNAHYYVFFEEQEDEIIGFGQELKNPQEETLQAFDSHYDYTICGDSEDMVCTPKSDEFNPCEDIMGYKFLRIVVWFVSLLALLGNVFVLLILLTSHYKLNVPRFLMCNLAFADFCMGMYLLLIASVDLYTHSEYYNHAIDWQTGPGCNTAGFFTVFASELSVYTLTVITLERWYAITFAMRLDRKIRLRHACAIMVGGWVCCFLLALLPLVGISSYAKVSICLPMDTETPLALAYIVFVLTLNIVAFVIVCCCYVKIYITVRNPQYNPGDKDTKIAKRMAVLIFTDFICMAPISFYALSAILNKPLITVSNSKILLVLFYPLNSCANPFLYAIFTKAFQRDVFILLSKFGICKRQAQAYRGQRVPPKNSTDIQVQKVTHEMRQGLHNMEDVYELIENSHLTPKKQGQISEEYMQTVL

System in one experiment: not listed separately
The experiment is described as follows: qHTS assay to identify small molecule antagonists of the estrogen related receptor signaling pathway with the pleiotropic PPARgamma coactivator (PGC) from Tox21 10K library (AID 1224841; call rule not given here; also: actives are mostly falling curves and most rising ones were filed inactive; nearly all actives have a fitted effect of over 50% in size). As to conditions: PGC/ERR reporter cell line, ONE-Glo luciferase, 18 h; series mostly up to 92.4 µM. The method in brief:
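Compound exposure ran 18 hours at 37 C in PGC/ERR cells (2,000/well) that had first rested 6 hours in a 37 C/5% CO2 incubator. Luciferase activity was then detected with One-Glo after a 30-minute room-temperature step.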
On the technique in general: In qHTS, concentration-response curves come from the screen itself.
As to `CCCCC(CC)COCC1CO1` (stereo not drawn), the Potency entry is “inactive”.
Still for that read-out and setting: the same measure for `Cc1cccc(C(=O)O)c1`: “inactive”; for `O=[N+]([O-])c1ccc2c(c1)Cc1ccccc1-2`: “inactive”.
The same measure, in the same setting: the same measure for `CCCCC/C=C/C=C/C=O`: “inactive and 54.5 µM (active)”.
For the compound `O=c1oc(=O)c2cc3c(=O)oc(=O)c3cc12`, the Potency entry was “inactive”.
`Cc1c(OCC(F)(F)F)ccnc1CS(=O)c1nc2ccccc2[nH]1` (stereo not drawn): the Potency entry was “inactive”.
Still for that read-out and setting: for `CCC(C)c1ccccc1O` (stereo not drawn) the value was “inactive”.
Still for that read-out and setting: the same measure for `Nc1ncn([C@@H]2O[C@H](CO)[C@@H](O)[C@H]2O)c(=O)n1`: 2.73 µM (active) and 7.5 µM (active); for `Cc1ccc2c(n1)Oc1ccc(C(C)C(=O)OCC(=O)N(C)C)cc1C2` (stereo not drawn): “inactive”; for `CCCCOCCOCCOCCO`: “inactive”.
The same measure, in the same setting: the same measure for `CCOC(=O)C(C#N)=C(c1ccccc1)c1ccccc1`: “inactive”; for `CC(C(=O)O)c1cccc(C(=O)c2ccccc2)c1` (stereo not drawn): “inactive”; for `CCC(C)CO` (stereo not drawn): “inactive”.
For the compound `O=C1OC2(c3cc(Br)c(O)c(Br)c3Oc3c2cc(Br)c(O)c3Br)c2c(Cl)c(Cl)c(Cl)c(Cl)c21`, the Potency was 10.9 µM (active).
On the same count and under the same terms, the same measure for `CC(CCC(=O)O)(c1ccc(O)cc1)c1ccc(O)cc1`: “inactive”; for `C[C@]12CC[C@H]3[C@@H](CCC4=CC(=O)CC[C@@]43C)[C@@H]1CC[C@@H]2C(=O)CO`: “inactive”.
On the same count and under the same terms, for `Nc1ncnc2nc[nH]c12` the value was “inactive”; for `CC(C)OB(OC(C)C)OC(C)C`, “inactive”.
In the case of `C#C[C@]1(O)CC[C@H]2[C@@H]3CCc4cc(OC)ccc4[C@H]3CC[C@@]21C`, the Potency entry was “inactive”.
As to `Clc1nc(Cl)c(Cl)c(Cl)c1Cl`, the Potency entry is “inactive”.
Take `CCCC(=O)O`: the Potency result is “inactive”.
Same read-out and setting: for `C=C(C)C(=O)OCCOC(=O)C(=C)C` the value was “inactive”.
Same read-out and setting: for `O=C(c1ccccc1)c1ccccc1O` the value was “inactive”.
Consider `CC1=CC2C3CC(C=C3C)C2C1` (stereo not drawn), for which the Potency entry was “inactive”.
On the same count and under the same terms, for `c1ccc2cc(Nc3ccc(Nc4ccc5ccccc5c4)cc3)ccc2c1` the value was “inactive”; for `CCCCc1oc2ccccc2c1C(=O)c1cc(I)c(OCCN(CC)CC)c(I)c1`, “inactive”; for `CC(C)Oc1ccc2c(=O)c(-c3ccccc3)coc2c1`, “inactive”.
Still for that read-out and setting: the same measure for `Cn1cnc([N+](=O)[O-])c1Sc1ncnc2nc[nH]c12`: “inactive”; for `O=C(/C=C/c1ccccc1)OCc1ccccc1`: “inactive”.

System in the next experiment: not listed separately
Description: qHTS assay to identify small molecule agonists of the estrogen related receptor signaling pathway with the pleiotropic PPARgamma coactivator (PGC) from Tox21 10K library (AID 1224842; active = well fitted activation curve with a large enough effect in the repeat runs; also: nearly all actives have a fitted effect of over 15% in size). As to conditions: PGC/ERR reporter cell line, luciferase ONE-Glo, 18 h; series mostly up to 92.4 µM. The gist of the method: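 PGC/ERR reporter cells (NTP line) were seeded 2,000 per well, rested 6 h at 37 C/5% CO2, then pin-dosed with compounds in DMSO for 18 h at 37 C; luciferase read by One-Glo luminescence after 30 min at room temperature.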
For the compound `CCCCC(CC)COCC1CO1` (stereo not drawn), the Potency entry is “inactive”.
For `Cc1cccc(C(=O)O)c1`, the Potency entry is “inactive”.
For the compound `CCCCC/C=C/C=C/C=O`, the Potency result is “inactive”.
In the case of `O=c1oc(=O)c2cc3c(=O)oc(=O)c3cc12`, the Potency result is “inactive”.
On to `CCC(C)c1ccccc1O` (stereo not drawn), for which the Potency entry is “inactive”.
Consider `Nc1ncn([C@@H]2O[C@H](CO)[C@@H](O)[C@H]2O)c(=O)n1`, for which the Potency result was “inactive”.
The same measure, in the same setting: for `Cc1ccc2c(n1)Oc1ccc(C(C)C(=O)OCC(=O)N(C)C)cc1C2` (stereo not drawn) the value was “inactive”; for `CCCCOCCOCCOCCO`, “inactive”; for `CCOC(=O)C(C#N)=C(c1ccccc1)c1ccccc1`, “inactive”.
Still for that read-out and setting: the same measure for `CC(C(=O)O)c1cccc(C(=O)c2ccccc2)c1` (stereo not drawn): “inactive”; for `CCC(C)CO` (stereo not drawn): “inactive”.
Still for that read-out and setting: for `O=C1OC2(c3cc(Br)c(O)c(Br)c3Oc3c2cc(Br)c(O)c3Br)c2c(Cl)c(Cl)c(Cl)c(Cl)c21` the value was “inactive”; for `CC(CCC(=O)O)(c1ccc(O)cc1)c1ccc(O)cc1`, “inactive”; for `C[C@]12CC[C@H]3[C@@H](CCC4=CC(=O)CC[C@@]43C)[C@@H]1CC[C@@H]2C(=O)CO`, “inactive”.
In the case of `Nc1ncnc2nc[nH]c12`, the Potency is 54.5 µM (active).
Still for that read-out and setting: for `CC(C)OB(OC(C)C)OC(C)C` the value was “inactive”; for `Clc1nc(Cl)c(Cl)c(Cl)c1Cl`, “inactive”; for `CCCC(=O)O`, “inactive”.
Still for that read-out and setting: for `C=C(C)C(=O)OCCOC(=O)C(=C)C` the value was “inactive”.
Consider `O=C(c1ccccc1)c1ccccc1O`, for which the Potency result is “inactive”.
`CC1=CC2C3CC(C=C3C)C2C1` (stereo not drawn): the Potency entry is “inactive”.
`c1ccc2cc(Nc3ccc(Nc4ccc5ccccc5c4)cc3)ccc2c1`: the Potency entry is “inactive”.
For `CCCCc1oc2ccccc2c1C(=O)c1cc(I)c(OCCN(CC)CC)c(I)c1`, the Potency result is “inactive”.
For the compound `CC(C)Oc1ccc2c(=O)c(-c3ccccc3)coc2c1`, the Potency is 2.66 µM (active) and 2.98 µM (active).
On the same count and under the same terms, the same measure for `Cn1cnc([N+](=O)[O-])c1Sc1ncnc2nc[nH]c12`: 24.2 µM (active) and inactive.

For the next experiment, the target named is Thyrotropin receptor (Homo sapiens) (UniProt P16473). The experiment is described as follows: qHTS assay to identify small molecule agonists of the thyroid stimulating hormone receptor (TSHR) signaling pathway (AID 1224843). Also: nearly all actives have a fitted effect of over 45% in size. As to conditions: TSHR-HEK293 cells, cAMP HTRF, agonist mode, 30 min; series mostly up to 92.4 µM. The gist of the method:
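Cell line HEK293 with TSHR; density 800/well. Exposure 30 min RT. Readout HTRF cAMP (cAMP-d2/anti-cAMP-cryptate), 1 h RT before reading.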
As to `OC[C@H]1O[C@@H]2O[C@H]3[C@H](O)[C@@H](O)[C@@H](O[C@H]4[C@H](O)[C@@H](O)[C@@H](O[C@H]5[C@H](O)[C@@H](O)[C@@H](O[C@H]6[C@H](O)[C@@H](O)[C@@H](O[C@H]7[C@H](O)[C@@H](O)[C@@H](O[C@H]8[C@H](O)[C@@H](O)[C@@H](O[C@H]1[C@H](O)[C@H]2O)O[C@@H]8CO)O[C@@H]7CO)O[C@@H]6CO)O[C@@H]5CO)O[C@@H]4CO)O[C@@H]3CO`, the Potency result was “inactive”.
The same measure, in the same setting: the same measure for `CCCCC(CC)COCC1CO1` (stereo not drawn): “inactive”.
Still for that read-out and setting: the same measure for `Cc1cccc(C(=O)O)c1`: “inactive”.
On the same count and under the same terms, the same measure for `O=[N+]([O-])c1ccc2c(c1)Cc1ccccc1-2`: “inactive”; for `CCCCC/C=C/C=C/C=O`: “inactive”; for `Cc1c(OCC(F)(F)F)ccnc1CS(=O)c1nc2ccccc2[nH]1` (stereo not drawn): “inactive”.
Regarding `CCC(C)c1ccccc1O` (stereo not drawn), the Potency entry was “inactive”.
On the same count and under the same terms, the same measure for `Nc1ncn([C@@H]2O[C@H](CO)[C@@H](O)[C@H]2O)c(=O)n1`: “inactive”; for `CC(C)OC(=O)C(C)(C)Oc1ccc(C(=O)c2ccc(Cl)cc2)cc1`: “inactive”.
Same read-out and setting: the same measure for `Cc1ccc2c(n1)Oc1ccc(C(C)C(=O)OCC(=O)N(C)C)cc1C2` (stereo not drawn): “inactive”; for `Brc1cc(Oc2cc(Br)c(Br)c(Br)c2Br)c(Br)c(Br)c1Br`: “inactive”.
The same measure, in the same setting: the same measure for `CCCCOCCOCCOCCO`: “inactive”.
Turning to `CCCCC(CC)COP(=O)(OCC(CC)CCCC)OCC(CC)CCCC` (stereo not drawn), the Potency entry is “inactive”.
For `CCOC(=O)C(C#N)=C(c1ccccc1)c1ccccc1`, the Potency entry is “inactive”.
In the case of `CC(C(=O)O)c1cccc(C(=O)c2ccccc2)c1` (stereo not drawn), the Potency entry is “inactive”.
Still for that read-out and setting: the same measure for `CCC(C)CO` (stereo not drawn): “inactive”.
As for `O=C1OC2(c3cc(Br)c(O)c(Br)c3Oc3c2cc(Br)c(O)c3Br)c2c(Cl)c(Cl)c(Cl)c(Cl)c21`, the Potency result was “inactive”.
On the same count and under the same terms, the same measure for `CC(CCC(=O)O)(c1ccc(O)cc1)c1ccc(O)cc1`: “inactive”.
Regarding `Nc1ncnc2nc[nH]c12`, the Potency entry is “inactive”.
`C#C[C@]1(O)CC[C@H]2[C@@H]3CCc4cc(OC)ccc4[C@H]3CC[C@@]21C`: the Potency was 19.3 µM (active).
`Clc1nc(Cl)c(Cl)c(Cl)c1Cl`: the Potency entry is “inactive”.
As for `CCCC(=O)O`, the Potency result was “inactive”.
The same measure, in the same setting: the same measure for `c1cc(-c2ccncc2)ccn1`: “inactive”; for `C=C(C)C(=O)OCCOC(=O)C(=C)C`: “inactive”.
In the case of `O=C(c1ccccc1)c1ccccc1O`, the Potency entry is “inactive”.
Same read-out and setting: for `CCCCC(CC)COC(=O)c1ccc(N(C)C)cc1` (stereo not drawn) the value was “inactive”.
On the same count and under the same terms, the same measure for `CC1=CC2C3CC(C=C3C)C2C1` (stereo not drawn): “inactive”.
Same read-out and setting: the same measure for `COC(=O)C1=C(C)NC(C)=C(C(=O)OCCN(C)Cc2ccccc2)C1c1cccc([N+](=O)[O-])c1` (stereo not drawn): 30.5 µM (active); for `CC(=O)Oc1ccccc1C(=O)Nc1ncc([N+](=O)[O-])s1`: “inactive”.
With `CCCCc1oc2ccccc2c1C(=O)c1cc(I)c(OCCN(CC)CC)c(I)c1`, the Potency entry is “inactive”.
Still for that read-out and setting: for `Cc1ccc(C)c(O)c1C` the value was “inactive”.
On to `CC(C)Oc1ccc2c(=O)c(-c3ccccc3)coc2c1`, for which the Potency result was “inactive”.
Turning to `OC(CCl)CCl`, the Potency result is “inactive”.
On the same count and under the same terms, the same measure for `Cn1cnc([N+](=O)[O-])c1Sc1ncnc2nc[nH]c12`: “inactive”.

For the origin of these results see PubChem BioAssay (Tox21).
